The values that follow come from PubChem BioAssay (NCI).

The structures appear in SMILES notation. Where “and” joins values, the source holds several entries; their conditions need not be identical. Identical values can stand only once. Compounds without any hit were thinned out: in the full panel of roughly 83,000, 20% have a hit.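 How to read the values: 0–100, growth inhibition (40 = 60% inhibited); 0, no net growth; -100 to 0, cell death (-40 = 40% of starting cells died; -100 = all dead).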 Calls of active or inactive are those of the source. Rule for the calls: active = growth percent below 10; inactive = the rest.

This assay has as its system HL-60(TB) leukemia. Put plainly: NCI-60 one-dose screen, 48 h (100 = growth as untreated, 0 = no growth, -100 = all killed). Conditions: 10 µM unless noted.
In the case of `O=C1/C(=C/c2ccc(Cl)cc2)COc2ccc(O)cc21`, the growth was -11.3% (active).

Turning to `CC1=CC(=C(c2ccc(N)cc2)c2ccc(N)cc2)C=CC1=N`, the growth was -13.5% (active) and 47.8% (inactive).

As for `COc1ccc(C2=NN(C(C)=O)C(c3cc(OC)c(OC)c(OC)c3)C2)cc1` (centres undefined), the growth was 95.2% (inactive).

As for `CN1CCN(C2=Nc3ccccc3Oc3ccc(Cl)cc32)CC1`, the growth was 91.8% (inactive).

As to `CCOC(=O)N(O)c1ccc(/C=C/c2ccccc2)cc1`, the growth is 61.1% (inactive) and 43.9% (inactive).

With `Cc1ccccc1NC(=O)N/C(N)=N/c1nc(C)c(C)s1`, the growth was -2.57% (active).

`CCOC(=O)C1=CC(=O)CC(C)(C)O1`: the growth is 53.2% (inactive) and 69.6% (inactive).

`FC(F)(F)c1cccc(Nc2ccccc2)c1`: the growth is 92.7% (inactive).

Turning to `CCN(CC)c1ccc2c(c1)Oc1nc(N)c(C#N)c(N)c1C2Sc1ccc(OC)cc1` (centres undefined), the growth was -16.6% (active).

For `O=C(Cc1ccccc1)Cc1ccccc1`, the growth was 99.2% (inactive).

On to `CN1CCN(Cc2ccc(NC(=O)c3nc4ccc5[nH]ncc5c4c4c3CCC4)cc2C(F)(F)F)CC1`, for which the growth was -59.1% (active).

As for `O=C(Nc1cc(Cl)ccc1O)c1ccc(Nc2ccnc(C(F)(F)F)c2)cc1`, the growth was -11% (active).

With `Cc1ccc(/C=C2\SC(=S)N(c3ccc(F)cc3)C2=O)o1`, the growth is 82.8% (inactive).

`CO[C@H]1/C=C/O[C@@]2(C)Oc3c(C)c(O)c4c(O)c(c(/C=N/N5CCN(C)CC5)c(O)c4c3C2=O)NC(=O)/C(C)=C\C=C\C(C)[C@H](O)[C@@H](C)[C@@H](O)[C@@H](C)[C@@H](OC(C)=O)[C@@H]1C` (some centres undefined): the growth was 104% (inactive).
